Screening data from PubChem.
In the library only some 0.35% were active in any assay of this set; here they are far more common.
Rtt109 Vps75: C. albicans Rtt109 histone acetyltransferase inhibition; Q5AAJ8; purified Rtt109/Vps75, ThioGlo CoA-SH fluorescence, 4 h; inhibition, % at 34.9 µM; actives 0.16% (n = 330,000); AID 540336;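 active = inhibition of at least 50% in every replicate; inconclusive = best replicate reaches 50% inhibition but some replicates fall short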
ERp5 block: ERp5 (human) disulfide isomerase inhibition | Q15084 | ERp5 insulin aggregation, absorbance 650 nm, 90 min | inhibition, % at 9.99 µM | actives 0.05% (n = 350,000);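 active = mean replicate inhibition above about 25%, with every replicate also reaching it, limit read from the data, passing the limit was not always enough; inconclusive = only one of those two criteria met; inactive = neither criterion met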
PvdQ inh: P. aeruginosa PvdQ acylase inhibition | inhibition, % at 10 µM | AID 488965 | purified PvdQ acylase, fluorescence plate reader | actives 0.063% (n = 340,000); in the data active = inhibition above about 30%, passing the limit was not always enough; inconclusive = no clear call, values can overlap the other calls;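 note: 0% = vehicle neutral wells and 100% = reference inhibitor wells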
PDI turbidity: blocks human protein disulfide isomerase activity. P07237. PDI insulin aggregation turbidity, A650, 90 min. inhibition, % at 10 µM. actives 0.052% (n = 350,000);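 active = mean inhibition across replicates of 30% or more, whatever share of single replicates reach that level; inconclusive = mean inhibition below 30% while every single replicate reaches 30%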
ERAP1 inh: ERAP1 (human) enzyme inhibition; Q9NZ08; recombinant ERAP1, Leu-AMC fluorescence, 60 min; inhibition, % at 10.7 µM; actives 0.15% (n = 340,000);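 active = mean replicate inhibition of at least 30%, or all replicates individually reaching that 30% level; inactive = mean below 30% and not every replicate reaching it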;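 note: 0% = neutral control wells and 100% = L-leucinethiol positive control wells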
Target sequence (Q9NZ08 whole entry, looked up): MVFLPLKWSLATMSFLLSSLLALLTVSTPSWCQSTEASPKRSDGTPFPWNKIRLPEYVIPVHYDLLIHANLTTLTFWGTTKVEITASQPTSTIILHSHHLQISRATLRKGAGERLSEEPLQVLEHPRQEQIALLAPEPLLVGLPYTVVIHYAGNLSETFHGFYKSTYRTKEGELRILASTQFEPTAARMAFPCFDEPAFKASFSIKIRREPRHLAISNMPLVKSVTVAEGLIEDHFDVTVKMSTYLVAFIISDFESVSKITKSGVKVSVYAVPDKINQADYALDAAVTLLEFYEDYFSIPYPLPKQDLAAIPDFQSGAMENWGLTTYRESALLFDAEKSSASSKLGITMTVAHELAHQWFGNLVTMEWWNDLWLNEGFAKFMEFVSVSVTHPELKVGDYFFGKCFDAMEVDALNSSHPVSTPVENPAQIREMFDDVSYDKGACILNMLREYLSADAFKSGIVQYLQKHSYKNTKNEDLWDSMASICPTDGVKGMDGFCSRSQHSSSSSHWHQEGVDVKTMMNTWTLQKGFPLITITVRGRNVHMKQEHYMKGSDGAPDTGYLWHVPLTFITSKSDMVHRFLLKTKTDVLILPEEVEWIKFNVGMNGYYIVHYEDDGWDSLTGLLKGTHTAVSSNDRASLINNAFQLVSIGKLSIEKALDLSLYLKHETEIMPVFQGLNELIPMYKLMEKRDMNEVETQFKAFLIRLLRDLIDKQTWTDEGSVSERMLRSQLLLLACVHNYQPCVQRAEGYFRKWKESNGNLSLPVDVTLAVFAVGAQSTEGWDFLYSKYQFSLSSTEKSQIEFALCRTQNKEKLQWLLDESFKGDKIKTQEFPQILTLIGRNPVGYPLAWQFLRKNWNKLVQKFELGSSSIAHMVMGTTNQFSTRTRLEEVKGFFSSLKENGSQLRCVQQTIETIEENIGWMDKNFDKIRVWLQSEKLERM
* marks the source's active call; other numbers are inactive results; ? = inconclusive; · = no result shown; + = active, no number; ! = not confirmed by another sample.

SMILES | Rtt109 Vps75 | ERp5 block | PvdQ inh | PDI turbidity | ERAP1 inh
C[C@@H]1CN([C@H](C)CO)C(=O)c2cccc(NC(=O)c3ccc(-c4nccs4)cc3)c2O[C@@H]1CN(C)C | · | 2 | · | · | 3
CCOC(=O)c1cccc(NC(=O)/C=C/c2cccc([N+](=O)[O-])c2)c1 | 5 | · | -13 | -2 | ·
COc1ccc(C(=O)N/N=C/c2ccc(OC(=O)c3cccs3)cc2)cc1 | 4 | -1 | -6 | -5 | -1
CCCCNS(=O)(=O)c1ccc(NC(=O)Cc2ccccc2[N+](=O)[O-])cc1 | 53* | -3 | -1 | 5 | 0
COc1ccc2c3c(n(C)c2c1)[C@H](CO)N(Cc1ccncc1)CC31CN(C(=O)Nc2cccc(F)c2)C1 | · | 3 | · | · | -1
O=C(/C=C/c1cccs1)Nc1ccncc1 | 1 | 5 | 36* | 12 | -1
O=C(C1CCC1)N1CCCCN2[C@H](CO)[C@H](c3ccc(C#CC4CCCC4)cc3)[C@H]2C1 | · | 1 | · | · | -4
CCCNC(=O)C[C@H]1C[C@H]2c3cc(NS(C)(=O)=O)ccc3O[C@H]2[C@@H](CO)O1 | · | 27* | · | · | 1
NNC(=O)COc1cccc(C(F)(F)F)c1 | -9 | -1 | -19 | -1 | 0
O=C(C[C@@H]1C[C@H]2c3cc(NC(=O)Nc4ccc(C(F)(F)F)cc4)ccc3O[C@H]2[C@@H](CO)O1)NCC1CC1 | · | -2 | · | · | 0
COc1ccc2ccc3cccc[n+]3c2c1 | -8 | -5 | -16 | 8 | 43*
Cc1cccc(N2C(S)=C(C#N)C(=O)NC2c2ccco2)c1 (centres undefined) | 8 | 3 | 3 | 4 | 1
COc1cc2ccc(=O)oc2c(O)c1O | 126* | 9 | 2 | · | 20
N#C[C@@H]1[C@@H](c2ccc(-c3ccc(F)cc3)cc2)[C@@H](CO)N1c1nc(-c2ccccc2)cs1 | · | 2 | · | · | 2
C[C@H]1CCCCO[C@@H](CN(C)Cc2ccccc2)[C@@H](C)CN([C@@H](C)CO)C(=O)c2cc(NS(=O)(=O)c3cccs3)ccc2O1 | · | 2 | · | · | 3
CCOC(=O)C1CCN(c2ccc([N+](=O)[O-])cc2)CC1 | 16 | 3 | 37* | 12 | 0
CCCCn1c(SCC(=O)Nc2ccc(C)c(S(=O)(=O)N3CCOCC3)c2)nnc1C(CC)N(C)C (centres undefined) | 3 | 0 | -10 | 32* | 0
CC(=O)N(C1=C(Cl)C(=O)c2ccccc2C1=O)C1CCCCC1 | 3 | 2 | 5 | -4 | 68*
COc1cc2ccccc2cc1C(=O)Nc1ccc(Br)cn1 | 59* | 0 | 6 | -5 | -3
O=C1C2C(C(=O)N1Cc1ccco1)C1C=CC2C12CC2 (centres undefined) | 0 | · | 87* | -2 | ·
COc1cc(CNCc2ccncc2)cc(OC)c1OC | -2 | 4 | -14 | 3 | 0
CC(=O)N(C)C[C@@H]1Oc2cc(C#CC3CCCC3)ccc2S(=O)(=O)N([C@H](C)CO)C[C@H]1C | · | 3 | · | · | -11
CCN(CC)S(=O)(=O)c1ccc2c(c1)N(CC(=O)NCCN1CCOCC1)C(=O)CO2 | 0 | 28* | -11 | -3 | 4
O=C(CN1CCOCC1)Nc1cccc(C(=O)Nc2cccc(C(F)(F)F)c2)c1 | -1 | · | -3 | 1 | ·
O=C(C[C@H]1C=C[C@@H](NC(=O)C2CCOCC2)[C@@H](CO)O1)NCc1ccncc1 | · | 2 | · | · | -1
SMILES | Rtt109 Vps75 | ERp5 block | PvdQ inh | PDI turbidity | ERAP1 inh
CN1CCN(CCCN2c3ccccc3Sc3ccc(Cl)cc32)CC1 | 53*! | 2 | 13 | 11 | 5
CCN(CC)Cc1c(O)c(Cl)cc2c(C)cc(=O)oc12 | -29 | 0 | -74 | -1 | 66*
Cc1ccc(S(=O)(=O)NC[C@H]2CC[C@H]3[C@H](CN3Cc3cc(F)ccc3F)O2)cc1 | · | 0 | · | · | 0
COc1ccc2c3c(n(C)c2c1)[C@H](CO)N(CC1CC1)CC31CCN(Cc2ccc(F)cc2)CC1 | · | 2 | · | · | 1
Cc1cc(C)n2nc(C(=O)N3CCN(c4ccc([N+](=O)[O-])cc4)CC3)nc2n1 | 14 | 2 | -5 | -1 | 41*
C[C@@H]1CN([C@@H](C)CO)C(=O)c2cccc(NC(=O)C3CCCCC3)c2O[C@@H]1CN(C)Cc1ccc(C(=O)Nc2ccccc2N)cc1 | · | 9 | · | · | 1
COc1ccccc1OCCC(=O)OCC(=O)c1c(N)n(C)c(=O)n(C)c1=O | -10 | -7 | 32* | 11 | -4
O=S(=O)(NCC[C@@H]1CC[C@@H](NS(=O)(=O)c2ccccc2Cl)[C@@H](CO)O1)c1ccc(Cl)cc1 | · | -1 | · | · | 0
CC1CN(S(=O)(=O)c2cccc(C(=O)Nc3cc(Cl)ccc3N3CCOCC3)c2)CC(C)O1 (centres undefined) | -13 | -2 | -19 | -11 | 2
COc1cc(CNCc2ccc(C)cc2)cc(OC)c1OC | 51* | 3 | -1 | -4 | -5
O=[N+]([O-])c1ccc2c(c1)/C(=N\O)c1ccccc1-2 | -15 | 3 | -40 | -1 | ·
Cn1c(O)c(/C=C2\C=Nc3ccccc32)sc1=Nc1ccc(C(=O)O)cc1 | -3 | -1 | -9 | 54* | 2
CCn1c(SCC(=O)Nc2ccc3c(c2)c2ccccc2n3CC)nnc1-c1ccco1 | 66* | · | -3 | 56* | ·
COc1cccc(C(=O)CC(C#N)c2ccc(F)cc2)c1 (centres undefined) | -5 | -1 | 69* | 13 | -2
Cc1ccc(C)c(NC(=O)C2CC(O)CN2C(=O)Oc2ccccc2)c1 (centres undefined) | -4 | -5 | 5 | 3 | 39*
CCN(CC)C(=O)c1ncn2c1C(=O)NC[C@H]2C | · | 3 | · | · | -4
O=C(CN1CCOCC1)Nc1cccc(C(F)(F)F)c1 | 55* | 0 | 0 | 0 | -1
CCOC(=O)c1cc2c(=O)n3ccccc3nc2n(Cc2ccco2)c1=NC(=O)c1ccc(OC)cc1 | -2 | -9 | -12 | -3 | 11
C[C@H](CO)N1C[C@H](C)[C@H](CN(C)C(=O)Nc2ccc3c(c2)OCO3)Oc2ccc(NS(=O)(=O)c3ccccc3)cc2C1=O | · | 2 | · | · | 1
CCOc1c(Cl)cc(CNC(C)(C)CC(C)(C)C)cc1OC | 6 | · | -6 | 35* | ·
CC(C)(C)OC(=O)N[C@@H](Cc1c[nH]c2ccccc12)c1nnc(SCC(N)=O)o1 | -3 | · | -13 | 19 | ·
CC(=O)c1cccc(NC(=O)c2cc(Cl)sc2Cl)c1 | 5 | -2 | 4 | -7 | 1
COc1cc2c(cc1OC)C[N+](C)(C)CC2 | -8 | -1 | -8 | · | 65*
COc1ccccc1N1CCN(C(=O)c2ccc(Br)o2)CC1 | 7 | 0 | 9 | -16 | -5
O=S1(=O)CC(O)C(NCc2cccnc2)C1 (centres undefined) | 65* | · | 8 | 5 | ·
